Laboratory results from the supplement of paper PMC6992640.
± gives the standard deviation of the averaged measurements.

What was measured:
Assay in all cases: cell viability (% of vehicle); higher = less cytotoxic
Conditions in all cases: 10 µM; 72 h
HCI01 = system: HCI01 (cells of a triple-negative basal-like breast cancer xenograft)
HCI03 = system: HCI03 (cells of an ER-positive luminal breast cancer xenograft)
HCI09 = system: HCI09 (cells of a triple-negative luminal androgen receptor type breast cancer xenograft)
HCI11 = system: HCI11 (cells of an ER-positive luminal breast cancer xenograft)
HCI13 = system: HCI13 (cells of an ER-positive luminal breast cancer xenograft)
HCI16 = system: HCI16 (cells of a triple-negative basal-like breast cancer xenograft)
UCD52 = system: UCD52 (cells of a triple-negative basal-like breast cancer xenograft)
WHIM2 = system: WHIM2 (cells of a triple-negative basal-like breast cancer xenograft)
WHIM30 = system: WHIM30 (cells of a triple-negative basal-like breast cancer xenograft)
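Note: PDX cells carrying CMV promoter-driven luciferase, viability read as total photon flux per second by IVIS imaging following D-luciferin, vehicle control 0.1% DMSO.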

| Compound | cell viability (HCI01) | cell viability (HCI03) | cell viability (HCI09) | cell viability (HCI11) | cell viability (HCI13) | cell viability (HCI16) | cell viability (UCD52) | cell viability (WHIM2) | cell viability (WHIM30) |
| --- | --- | --- | --- | --- | --- | --- | --- | --- | --- |
| CCCCS(=O)(=O)NC(Cc1ccc(OCCCCC2CCNCC2)cc1)C(=O)O.Cl.O (stereo not given) [Tirofiban hydrochloride monohydrate] | 119 ± 1.7 | 123 | 107 ± 8.2 | 106 | 135 ± 8.5 | 101 | 91.9 ± 7.1 | 99.1 ± 24 | 113 ± 22 |
| CC(OC1OCCN(Cc2nc(=O)[nH][nH]2)C1c1ccc(F)cc1)c1cc(C(F)(F)F)cc(C(F)(F)F)c1 (stereo not given) [Aprepitant] | 81 ± 48 | 91.5 | 77.5 ± 16 | 86.9 | 35.8 ± 4.5 | 66.1 | 75.3 ± 3.8 | 100 ± 11 | 83.6 ± 3.1 |
| CC1c2cccc(O)c2C(O)=C2C(=O)C3(O)C(O)=C(C(N)=O)C(=O)C(N(C)C)C3C(O)C21.Cl (stereo not given) [Doxycycline HCl] | 91.6 ± 4.1 | 106 | 90.6 ± 17 | 83.7 | 84 ± 14 | 104 | 89.9 ± 2.7 | 118 ± 14 | 98.7 ± 9.1 |
| CN(C)CCOC(c1ccccc1)c1ccccc1.Cl [Diphenhydramine HCl] | 109 ± 18 | 123 | 87 ± 2.5 | 90.8 | 74 ± 3.2 | 118 | 84.2 ± 6.5 | 107 ± 32 | 116 ± 28 |
| CCC(Nc1ncnc2nc[nH]c12)c1nc2cccc(F)c2c(=O)n1-c1ccccc1 (stereo not given) [CAL-101 (Idelalisib, GS-1101)] | 91.6 ± 8.4 | 80.7 | 88.2 ± 19 | 76.8 | 51.9 ± 3.4 | 68.1 | 68.3 ± 3 | 62.8 ± 2.9 | 121.9 ± 0.48 |
| CN1C2CCC1CC(OC(c1ccccc1)c1ccccc1)C2.CS(=O)(=O)O (stereo not given) [Benztropine mesylate] | 189 ± 60 | 108 | 110 ± 13 | 94 | 120 ± 14 | 125 | 80.4 ± 7.7 | 83.4 ± 12 | 141 ± 1.6 |
| COc1ccccc1Oc1c(NS(=O)(=O)c2ccc(C(C)(C)C)cc2)nc(-c2ncccn2)nc1OCCO [Bosentan] | 110 ± 16 | 95.1 | 71.1 ± 21 | 86.4 | 83.7 ± 5.7 | 104 | 111 ± 2.8 | 114 ± 36 | 114 ± 3.2 |
| COc1ccc(-c2nc3ccc(C4=NNC(=O)CC4C)cc3[nH]2)cc1 (stereo not given) [Pimobendan] | 134 ± 7.2 | 132 | 129 ± 48 | 132 | 146 ± 11 | 121 | 119 ± 5.9 | 168.4 ± 1.3 | 119 ± 7 |
| O=NN(CCCl)C(=O)NC1CCCCC1 [Lomustine] | 94.4 ± 38 | 115 | 93.2 ± 13 | 95.2 | 83.2 ± 8.6 | 146 | 80.2 ± 12 | 91.3 ± 13 | 125 ± 10 |
| CCc1cc(C(N)=S)ccn1 [Ethionamide] | 105 ± 11 | 111 | 100 ± 3.6 | 104 | 136 ± 15 | 100 | 82.3 ± 9.9 | 92.7 ± 8.7 | 98.5 ± 9.4 |
| COC1=CC=C(/C(C2=CC=C(OC)C=C2)=C(Cl)/C3=CC=C(OC)C=C3)C=C1 [Chlorotrianisene] | 85.2 ± 4.9 | 125 | 86.2 ± 23 | 101 | 76.3 ± 15 | 95.5 | 89.8 ± 13 | 95 ± 1.6 | 96.58 ± 0.32 |
| CCn1cc(C(=O)O)c(=O)c2cc(F)c(N3CCNC(C)C3)c(F)c21.Cl (stereo not given) [Lomefloxacin HCl] | 97.5 ± 19 | 95.2 | 94.5 ± 7.8 | 96.1 | 76 ± 14 | 107 | 91.5 ± 2.9 | 83.75 ± 0.15 | 150 ± 10 |
| O=C(O)c1cc(=O)c2ccccc2o1 [Chromocarb] | 124 ± 23 | 119 | 96.2 ± 1.6 | 78.7 | 71.6 ± 5.2 | 111 | 92.59 ± 0.2 | 103 ± 11 | 85.9 ± 2.8 |
| NC(=O)NO [Hydroxyurea] | 62.8 ± 36 | 111 | 89.2 ± 7.3 | 90 | 113 ± 11 | 110 | 78.7 ± 4.1 | 96.5 ± 31 | 125 ± 3.9 |
| Cl.c1ccc2c(c1)CCCC2C1=NCCN1 (stereo not given) [Tetrahydrozoline HCl] | 114 ± 3.1 | 116 | 97.1 ± 17 | 106 | 86.8 ± 1.9 | 108 | 89.5 ± 2 | 101 ± 21 | 115 ± 2.9 |
| Cl.O=C(O)C=Cc1ccc(Cn2ccnc2)cc1 [Ozagrel HCl] | 72.6 ± 40 | 135 | 100 ± 10 | 99.5 | 126 ± 10 | 122 | 87.7 ± 1.4 | 93.3 ± 30 | 140 ± 2.3 |
| OCC1OC(Oc2ccc(O)cc2)C(O)C(O)C1O (stereo not given) [Arbutin] | 107 ± 28 | 127 | 100 ± 16 | 89.2 | 96.6 ± 4.9 | 131 | 103 ± 1.1 | 81.9 ± 9 | 84.3 ± 7.3 |
| O=C(O)c1cc(-c2ccccc2)nc2ccccc12 [Cinchophen] | 157 ± 2.4 | 125 | 104 ± 7.1 | 107 | 111 ± 1.3 | 124 | 120 ± 4.4 | 138 ± 6.4 | 139 ± 28 |
| COC(=O)C1=C(C)NC(C)=C(C(=O)OCC(C)C)C1c1ccccc1[N+](=O)[O-] (stereo not given) [Nisoldipine] | 98.3 ± 32 | 109 | 27.4 ± 1.6 | 74 | 93.1 ± 39 | 180 | 84.1 ± 5.2 | 88.6 ± 17 | 123 ± 16 |
| COc1cc2ncnc(Nc3ccc(F)c(Cl)c3)c2cc1OCCCN1CCOCC1 [Gefitinib (ZD1839)] | 95.6 ± 51 | 55.3 | 77.9 ± 22 | 110 | 63.3 ± 1.6 | 94.8 | 52.2 ± 1.3 | 47.8 ± 2.2 | 128.3 ± 1.1 |

| Compound | cell viability (HCI01) | cell viability (HCI03) | cell viability (HCI09) | cell viability (HCI11) | cell viability (HCI13) | cell viability (HCI16) | cell viability (UCD52) | cell viability (WHIM2) | cell viability (WHIM30) |
| --- | --- | --- | --- | --- | --- | --- | --- | --- | --- |
| Cc1cccc(-c2nn3c(c2-c2ccnc4ccc(C(N)=O)cc24)CCC3)n1 | 117 ± 2.1 | 90.1 | 115 ± 56 | 98.7 | 56.3 ± 6.4 | 89.8 | 73.1 ± 3.3 | 147 ± 41 | 111 ± 3 |
| CC(C)=CCCC(C)=CCCC(C)=CCSc1ccccc1C(=O)O [Salirasib] | 69.5 ± 50 | 112 | 95.6 ± 7.4 | 97.9 | 84.5 ± 4.3 | 103 | 95.5 ± 4.6 | 39.5 ± 1.3 | 120 ± 15 |
| NS(=O)(=O)c1cc2c(cc1Cl)NC=NS2(=O)=O [Chlorothiazide] | 101 ± 4.1 | 149 | 102 ± 12 | 121 | 134 ± 16 | 90 | 93.8 ± 13 | 89.4 ± 27 | 124 ± 29 |
| CN(C)CCc1c[nH]c2ccc(Cn3cncn3)cc12.O=C(O)c1ccccc1 [Rizatriptan Benzoate] | 108 ± 11 | 118 | 137 ± 72 | 121 | 110 ± 21 | 106 | 102 ± 9.9 | 86.3 ± 21 | 124 ± 6.5 |
| CC(=O)OC1(C(C)=O)CCC2C3C=C(Cl)C4=CC(=O)C5CC5C4(C)C3CCC21C (stereo not given) [Cyproterone Acetate] | 88.6 ± 12 | 112 | 73.1 ± 17 | 87.1 | 145 ± 8 | 110 | 89.2 ± 7.3 | 116 ± 34 | 128 ± 7.7 |
| Nc1ncnc2c1ncn2C1OC(CO)C(O)C1O (stereo not given) [Vidarabine] | 64.8 ± 36 | 136 | 90.1 ± 5.1 | 86.9 | 106 ± 6.1 | 96.1 | 80.5 ± 2.9 | 105 ± 19 | 153 ± 7.4 |
| Cc1ccc(Cl)c(Nc2ccccc2C(=O)[O-])c1Cl.[Na+] [Meclofenamate Sodium] | 111 ± 10 | 158 | 100 ± 5.1 | 103 | 122 ± 5 | 121 | 92.1 ± 4.6 | 97.8 ± 9.9 | 144 ± 2.2 |
| Clc1ccc(CCC(Cn2ccnc2)Sc2c(Cl)cccc2Cl)cc1.O=[N+]([O-])O (stereo not given) [Butoconazole nitrate] | 67.2 ± 44 | 99.5 | 36.7 ± 9.7 | 143 | 39.6 ± 1.4 | 186 | 74.6 ± 3.6 | 53.8 ± 16 | 190 ± 7.9 |
| CC(=O)Oc1ccc(C(c2ccc(OC(C)=O)cc2)c2ccccn2)cc1 [Bisacodyl] | 53.2 ± 14 | 130 | 30.9 ± 6.2 | 50.3 | 184 ± 16 | 70.9 | 80.9 ± 17 | 111 ± 43 | 76.5 ± 1.4 |
| CC(C)(C)NC(=O)C1CCC2C3CCC4NC(=O)C=CC4(C)C3CCC12C (stereo not given) [Finasteride] | 136 ± 20 | 115 | 103 ± 8.5 | 125 | 96.2 ± 4.9 | 99.8 | 81.1 ± 1.1 | 94 ± 1.5 | 156 ± 18 |
| CC(=O)Oc1ccccc1C(=O)O [Aspirin (Acetylsalicylic acid)] | 174 ± 16 | 107 | 98.5 ± 3.8 | 136 | 148 ± 30 | 151 | 142 ± 13 | 101 ± 16 | 160 ± 23 |
| COc1ccc2[nH]cc(CCNC(C)=O)c2c1 [Melatonin] | 112 ± 10 | 134 | 106 ± 2.2 | 97.8 | 108 ± 3.3 | 109 | 127 ± 5.4 | 121 ± 26 | 158 ± 17 |
| CCCC(C(=O)OCCN(CC)CC)(c1ccccc1)c1ccccc1.Cl [SKF 525A (hydrochloride)] | 103 ± 33 | 123 | 93.8 ± 1.2 | 66.3 | 103 ± 28 | 130 | 61.5 ± 5.9 | 99.1 ± 11 | 119.8 ± 0.2 |
| NC(=O)c1ccc(I)c([N+](=O)[O-])c1 [Iniparib (BSI-201)] | 121 ± 21 | 198 | 123 ± 20 | 82.6 | 124 ± 31 | 106 | 114 ± 5.4 | 181 ± 22 | 129 ± 22 |
| CC(C)(Oc1ccc(C2CC2(Cl)Cl)cc1)C(=O)O (stereo not given) [Ciprofibrate] | 96 ± 14 | 126 | 94.3 ± 11 | 79.4 | 110 ± 12 | 114 | 96.2 ± 2.9 | 120 ± 3.9 | 127 ± 15 |
| c1ccc(-c2ccc(C(c3ccccc3)n3ccnc3)cc2)cc1 (stereo not given) [Bifonazole] | 93.4 ± 4.3 | 108 | 74 ± 1.6 | 95.3 | 84.3 ± 22 | 108 | 149 ± 50 | 121 ± 1.4 | 126 ± 20 |
| CCN(CC)CCOC(=O)C1(C2CCCCC2)CCCCC1.Cl [Dicyclomine HCl] | 126 ± 7.2 | 123 | 102 ± 11 | 99.7 | 90.1 ± 10 | 141 | 68.6 ± 1.9 | 104 ± 1.9 | 117 ± 2.5 |
| CC(C)(C)NCC(O)COc1nsnc1N1CCOCC1.O=C(O)C=CC(=O)O (stereo not given) [Timolol Maleate] | 115.9 ± 0.17 | 116 | 106 ± 5.1 | 107 | 89.5 ± 12 | 120 | 96.4 ± 1.9 | 93.1 ± 15 | 112 ± 6.8 |
| Cn1cc[nH]c1=S [Methimazole] | 143 ± 11 | 119 | 130 ± 23 | 112 | 82 ± 21 | 126 | 100.1 ± 0.29 | 107 ± 2.4 | 139 ± 3.8 |
| CCOc1cc(C(CS(C)(=O)=O)N2C(=O)c3cccc(NC(C)=O)c3C2=O)ccc1OC (stereo not given) | 161 ± 13 | 149 | 112.6 ± 0.15 | 121 | 150 ± 16 | 135 | 117 ± 13 | 118 ± 7.6 | 140 ± 16 |
